Measurements from the supplement of paper PMC11732987, “Enantioselective OTUD7B fragment discovery through chemoproteomics screening and high-throughput optimisation” (Communications Chemistry, 2025).

Experiments:
Test in all cases: log2 ratio of Biotin-Ahx-Ub-VS probe labelling (fragment/DMSO); higher = less target engagement (more negative = stronger competition), active = hit call of the paper (q ≤ 0.05, log2 ratio ≤ -1)
Details in all cases: compound concentration: 200 uM; treatment time: 3 h
[1] = target: USP34 (UniProt Q70CQ2)
Chain of USP34 (Q70CQ2 whole entry, the tested form may be a part): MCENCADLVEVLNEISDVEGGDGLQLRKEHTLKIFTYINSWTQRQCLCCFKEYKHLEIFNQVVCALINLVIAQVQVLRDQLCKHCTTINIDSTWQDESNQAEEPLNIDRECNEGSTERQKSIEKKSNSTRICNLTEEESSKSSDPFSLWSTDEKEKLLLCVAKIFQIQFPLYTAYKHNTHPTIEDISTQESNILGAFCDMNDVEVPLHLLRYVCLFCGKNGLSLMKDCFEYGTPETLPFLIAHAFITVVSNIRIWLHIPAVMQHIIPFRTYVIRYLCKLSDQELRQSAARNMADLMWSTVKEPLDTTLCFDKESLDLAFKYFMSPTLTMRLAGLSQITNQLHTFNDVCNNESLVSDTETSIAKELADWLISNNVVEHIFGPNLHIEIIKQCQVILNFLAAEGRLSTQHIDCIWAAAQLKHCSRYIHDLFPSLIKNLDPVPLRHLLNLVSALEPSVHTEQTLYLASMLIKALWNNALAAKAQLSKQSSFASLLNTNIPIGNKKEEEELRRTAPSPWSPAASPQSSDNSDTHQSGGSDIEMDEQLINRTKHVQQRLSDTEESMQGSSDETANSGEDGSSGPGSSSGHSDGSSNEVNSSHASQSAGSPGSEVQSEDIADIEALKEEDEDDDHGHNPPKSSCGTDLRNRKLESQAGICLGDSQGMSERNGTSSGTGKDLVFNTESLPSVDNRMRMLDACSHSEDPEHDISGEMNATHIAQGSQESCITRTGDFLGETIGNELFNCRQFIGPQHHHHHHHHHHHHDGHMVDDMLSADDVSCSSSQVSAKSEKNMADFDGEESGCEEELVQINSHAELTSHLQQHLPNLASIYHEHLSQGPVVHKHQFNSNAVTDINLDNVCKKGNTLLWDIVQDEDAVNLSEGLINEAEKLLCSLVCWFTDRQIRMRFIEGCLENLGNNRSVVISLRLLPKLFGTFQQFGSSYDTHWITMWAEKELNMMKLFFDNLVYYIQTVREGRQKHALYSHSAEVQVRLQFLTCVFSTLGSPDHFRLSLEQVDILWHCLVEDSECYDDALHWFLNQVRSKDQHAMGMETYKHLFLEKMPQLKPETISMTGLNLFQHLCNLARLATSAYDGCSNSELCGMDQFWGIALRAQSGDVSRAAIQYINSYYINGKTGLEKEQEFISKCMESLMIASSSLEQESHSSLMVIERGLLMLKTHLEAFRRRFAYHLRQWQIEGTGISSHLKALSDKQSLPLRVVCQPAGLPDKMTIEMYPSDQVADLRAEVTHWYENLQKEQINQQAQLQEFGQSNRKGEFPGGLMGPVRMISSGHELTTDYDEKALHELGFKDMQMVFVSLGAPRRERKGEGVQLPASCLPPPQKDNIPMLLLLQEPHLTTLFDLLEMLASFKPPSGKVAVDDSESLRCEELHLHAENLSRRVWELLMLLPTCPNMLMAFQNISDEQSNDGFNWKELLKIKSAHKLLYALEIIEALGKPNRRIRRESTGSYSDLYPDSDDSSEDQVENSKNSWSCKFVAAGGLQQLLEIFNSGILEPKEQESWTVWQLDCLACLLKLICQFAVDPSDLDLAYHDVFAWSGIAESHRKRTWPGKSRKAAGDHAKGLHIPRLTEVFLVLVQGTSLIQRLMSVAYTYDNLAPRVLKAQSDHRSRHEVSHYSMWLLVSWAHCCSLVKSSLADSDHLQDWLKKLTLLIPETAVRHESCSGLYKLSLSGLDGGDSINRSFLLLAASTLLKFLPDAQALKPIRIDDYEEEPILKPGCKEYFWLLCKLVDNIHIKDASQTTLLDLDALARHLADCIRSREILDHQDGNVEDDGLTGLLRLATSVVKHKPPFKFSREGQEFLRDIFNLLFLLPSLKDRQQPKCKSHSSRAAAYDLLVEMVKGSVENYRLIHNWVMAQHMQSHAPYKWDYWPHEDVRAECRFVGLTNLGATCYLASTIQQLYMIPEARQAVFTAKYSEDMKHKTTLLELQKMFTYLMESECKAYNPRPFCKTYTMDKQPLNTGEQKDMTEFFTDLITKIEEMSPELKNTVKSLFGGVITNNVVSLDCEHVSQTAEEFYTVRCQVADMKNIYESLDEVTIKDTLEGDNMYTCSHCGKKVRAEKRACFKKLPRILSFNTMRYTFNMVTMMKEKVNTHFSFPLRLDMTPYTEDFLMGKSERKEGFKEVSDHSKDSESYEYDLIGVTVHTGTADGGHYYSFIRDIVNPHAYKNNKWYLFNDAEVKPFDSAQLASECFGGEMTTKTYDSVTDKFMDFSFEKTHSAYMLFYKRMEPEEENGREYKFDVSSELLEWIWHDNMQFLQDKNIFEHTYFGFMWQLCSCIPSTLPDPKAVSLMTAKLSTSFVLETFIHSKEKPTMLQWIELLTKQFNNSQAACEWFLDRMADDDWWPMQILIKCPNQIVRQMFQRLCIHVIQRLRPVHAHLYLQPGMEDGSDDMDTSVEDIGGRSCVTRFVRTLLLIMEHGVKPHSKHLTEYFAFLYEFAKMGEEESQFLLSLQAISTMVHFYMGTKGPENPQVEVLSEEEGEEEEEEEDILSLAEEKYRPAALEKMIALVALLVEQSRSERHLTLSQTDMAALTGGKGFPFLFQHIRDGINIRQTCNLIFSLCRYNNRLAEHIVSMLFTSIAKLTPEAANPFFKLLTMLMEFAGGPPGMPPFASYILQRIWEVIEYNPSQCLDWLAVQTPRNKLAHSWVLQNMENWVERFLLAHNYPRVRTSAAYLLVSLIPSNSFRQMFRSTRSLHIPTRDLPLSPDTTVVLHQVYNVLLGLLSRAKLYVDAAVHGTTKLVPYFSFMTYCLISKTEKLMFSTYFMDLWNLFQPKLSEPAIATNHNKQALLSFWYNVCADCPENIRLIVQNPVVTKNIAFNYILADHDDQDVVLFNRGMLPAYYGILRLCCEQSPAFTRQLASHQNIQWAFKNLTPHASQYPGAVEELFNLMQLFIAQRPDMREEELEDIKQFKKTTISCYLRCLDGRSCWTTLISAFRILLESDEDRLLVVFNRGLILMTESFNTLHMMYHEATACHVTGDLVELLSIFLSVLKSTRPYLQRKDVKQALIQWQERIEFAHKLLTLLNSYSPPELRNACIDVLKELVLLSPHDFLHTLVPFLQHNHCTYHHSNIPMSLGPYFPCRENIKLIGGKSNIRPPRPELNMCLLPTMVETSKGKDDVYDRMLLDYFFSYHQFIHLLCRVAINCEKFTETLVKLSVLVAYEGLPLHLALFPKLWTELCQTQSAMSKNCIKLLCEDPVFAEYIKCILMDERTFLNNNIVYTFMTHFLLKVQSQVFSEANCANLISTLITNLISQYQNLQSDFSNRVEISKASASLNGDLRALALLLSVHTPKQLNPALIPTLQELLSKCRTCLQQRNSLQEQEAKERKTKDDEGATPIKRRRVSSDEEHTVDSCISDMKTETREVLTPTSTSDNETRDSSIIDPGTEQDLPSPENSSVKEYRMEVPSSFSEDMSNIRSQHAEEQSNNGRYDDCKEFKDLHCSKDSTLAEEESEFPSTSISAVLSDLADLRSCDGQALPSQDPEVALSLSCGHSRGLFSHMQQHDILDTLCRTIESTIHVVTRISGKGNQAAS
How it was run: (§1)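 HEK293T lysate (495 µg per sample, in Tris/CHAPS/IGEPAL buffer with protease inhibitors) was exposed in triplicate for 3 h to fragment at 200 µM or to vehicle, then to Biotin-Ahx-Ub-VS at 0.5 µM final for 1 h. Labelled DUBs were enriched on NeutrAvidin, digested with LysC and trypsin, and analysed by diaPASEF LC-MS/MS. Spectronaut label-free quantities were normalised to the global median, and values are average log2 ratios of fragment over vehicle from an unpaired t-test. Only proteins with ≥2 unique peptides were used.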

[2] = target: T1, USP36 (UniProt Q9P275)
T1 sequence (whole entry): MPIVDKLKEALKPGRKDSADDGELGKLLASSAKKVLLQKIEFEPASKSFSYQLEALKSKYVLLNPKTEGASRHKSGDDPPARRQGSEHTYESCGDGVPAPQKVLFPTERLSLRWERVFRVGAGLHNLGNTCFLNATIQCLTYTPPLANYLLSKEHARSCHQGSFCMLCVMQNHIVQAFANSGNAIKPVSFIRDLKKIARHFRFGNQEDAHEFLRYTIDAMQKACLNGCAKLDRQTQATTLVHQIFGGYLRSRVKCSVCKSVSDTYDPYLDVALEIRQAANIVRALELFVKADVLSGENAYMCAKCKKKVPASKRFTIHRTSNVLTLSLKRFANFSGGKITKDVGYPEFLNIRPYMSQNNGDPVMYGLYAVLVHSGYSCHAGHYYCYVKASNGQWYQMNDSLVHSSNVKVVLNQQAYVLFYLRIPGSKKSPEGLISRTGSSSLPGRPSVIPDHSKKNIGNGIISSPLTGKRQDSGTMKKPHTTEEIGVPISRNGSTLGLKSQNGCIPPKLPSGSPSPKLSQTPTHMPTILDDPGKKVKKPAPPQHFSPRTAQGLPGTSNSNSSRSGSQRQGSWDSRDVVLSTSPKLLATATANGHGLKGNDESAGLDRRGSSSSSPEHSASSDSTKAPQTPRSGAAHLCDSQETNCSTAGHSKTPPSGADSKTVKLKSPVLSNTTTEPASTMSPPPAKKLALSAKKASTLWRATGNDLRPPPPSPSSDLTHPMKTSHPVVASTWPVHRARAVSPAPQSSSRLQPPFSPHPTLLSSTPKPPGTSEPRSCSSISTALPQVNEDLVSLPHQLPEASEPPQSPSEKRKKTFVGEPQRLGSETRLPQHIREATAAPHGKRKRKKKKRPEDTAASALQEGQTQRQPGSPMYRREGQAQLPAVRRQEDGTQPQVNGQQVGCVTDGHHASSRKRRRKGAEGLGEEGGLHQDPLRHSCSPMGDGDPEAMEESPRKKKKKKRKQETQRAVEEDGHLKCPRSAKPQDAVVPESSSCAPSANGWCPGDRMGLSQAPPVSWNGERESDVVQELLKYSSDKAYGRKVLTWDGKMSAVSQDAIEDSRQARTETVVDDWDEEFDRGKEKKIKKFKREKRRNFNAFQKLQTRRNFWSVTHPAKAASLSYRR
How it was run: as §1

[3] = target: T2, USP38 (UniProt Q8NB14)
T2 sequence (whole entry): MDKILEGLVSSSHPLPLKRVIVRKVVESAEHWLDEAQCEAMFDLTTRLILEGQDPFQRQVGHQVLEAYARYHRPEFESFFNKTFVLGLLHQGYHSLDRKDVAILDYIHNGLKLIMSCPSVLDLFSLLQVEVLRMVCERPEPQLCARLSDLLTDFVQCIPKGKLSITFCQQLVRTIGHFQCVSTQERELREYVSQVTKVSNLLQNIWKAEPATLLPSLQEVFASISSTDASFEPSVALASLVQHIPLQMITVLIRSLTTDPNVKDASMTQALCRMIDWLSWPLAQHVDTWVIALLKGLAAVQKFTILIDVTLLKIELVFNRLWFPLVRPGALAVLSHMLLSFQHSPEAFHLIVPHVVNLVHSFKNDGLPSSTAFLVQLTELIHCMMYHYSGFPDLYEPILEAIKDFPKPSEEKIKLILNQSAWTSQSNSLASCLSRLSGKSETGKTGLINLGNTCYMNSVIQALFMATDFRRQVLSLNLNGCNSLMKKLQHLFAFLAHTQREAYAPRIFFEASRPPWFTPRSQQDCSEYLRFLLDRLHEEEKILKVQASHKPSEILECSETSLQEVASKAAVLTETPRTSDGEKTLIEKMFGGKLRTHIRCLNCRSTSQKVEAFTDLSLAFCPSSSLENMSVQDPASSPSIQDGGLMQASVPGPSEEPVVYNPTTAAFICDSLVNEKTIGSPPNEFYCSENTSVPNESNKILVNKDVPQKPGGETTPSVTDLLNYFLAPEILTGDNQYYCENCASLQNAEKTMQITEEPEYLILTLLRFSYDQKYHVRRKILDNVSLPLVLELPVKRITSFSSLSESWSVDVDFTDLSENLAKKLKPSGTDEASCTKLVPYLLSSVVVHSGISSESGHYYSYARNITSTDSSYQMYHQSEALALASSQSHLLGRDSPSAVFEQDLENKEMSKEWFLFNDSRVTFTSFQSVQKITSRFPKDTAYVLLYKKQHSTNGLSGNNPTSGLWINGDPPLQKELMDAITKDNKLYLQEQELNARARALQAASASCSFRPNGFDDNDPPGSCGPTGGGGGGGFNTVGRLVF
How it was run: as §1

[4] = target: T3, USP39 (UniProt Q53GS9)
T3 sequence (whole entry): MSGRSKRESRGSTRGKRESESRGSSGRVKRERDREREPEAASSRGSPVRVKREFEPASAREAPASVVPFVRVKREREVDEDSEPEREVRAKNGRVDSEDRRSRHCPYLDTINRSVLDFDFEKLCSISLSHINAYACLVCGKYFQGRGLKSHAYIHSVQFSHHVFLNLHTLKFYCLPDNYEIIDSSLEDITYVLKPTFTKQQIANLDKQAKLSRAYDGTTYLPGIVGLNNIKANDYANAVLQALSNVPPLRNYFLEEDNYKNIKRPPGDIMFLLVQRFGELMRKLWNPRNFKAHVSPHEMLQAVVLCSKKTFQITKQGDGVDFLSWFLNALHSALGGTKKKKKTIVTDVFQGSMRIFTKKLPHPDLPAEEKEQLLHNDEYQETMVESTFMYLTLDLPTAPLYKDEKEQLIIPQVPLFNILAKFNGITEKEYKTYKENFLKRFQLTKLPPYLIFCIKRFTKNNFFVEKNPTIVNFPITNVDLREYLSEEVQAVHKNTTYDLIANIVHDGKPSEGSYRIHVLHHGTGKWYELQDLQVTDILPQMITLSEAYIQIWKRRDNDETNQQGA
How it was run: as §1

[5] = target: T4, USP4 (UniProt Q13107)
T4 sequence (whole entry): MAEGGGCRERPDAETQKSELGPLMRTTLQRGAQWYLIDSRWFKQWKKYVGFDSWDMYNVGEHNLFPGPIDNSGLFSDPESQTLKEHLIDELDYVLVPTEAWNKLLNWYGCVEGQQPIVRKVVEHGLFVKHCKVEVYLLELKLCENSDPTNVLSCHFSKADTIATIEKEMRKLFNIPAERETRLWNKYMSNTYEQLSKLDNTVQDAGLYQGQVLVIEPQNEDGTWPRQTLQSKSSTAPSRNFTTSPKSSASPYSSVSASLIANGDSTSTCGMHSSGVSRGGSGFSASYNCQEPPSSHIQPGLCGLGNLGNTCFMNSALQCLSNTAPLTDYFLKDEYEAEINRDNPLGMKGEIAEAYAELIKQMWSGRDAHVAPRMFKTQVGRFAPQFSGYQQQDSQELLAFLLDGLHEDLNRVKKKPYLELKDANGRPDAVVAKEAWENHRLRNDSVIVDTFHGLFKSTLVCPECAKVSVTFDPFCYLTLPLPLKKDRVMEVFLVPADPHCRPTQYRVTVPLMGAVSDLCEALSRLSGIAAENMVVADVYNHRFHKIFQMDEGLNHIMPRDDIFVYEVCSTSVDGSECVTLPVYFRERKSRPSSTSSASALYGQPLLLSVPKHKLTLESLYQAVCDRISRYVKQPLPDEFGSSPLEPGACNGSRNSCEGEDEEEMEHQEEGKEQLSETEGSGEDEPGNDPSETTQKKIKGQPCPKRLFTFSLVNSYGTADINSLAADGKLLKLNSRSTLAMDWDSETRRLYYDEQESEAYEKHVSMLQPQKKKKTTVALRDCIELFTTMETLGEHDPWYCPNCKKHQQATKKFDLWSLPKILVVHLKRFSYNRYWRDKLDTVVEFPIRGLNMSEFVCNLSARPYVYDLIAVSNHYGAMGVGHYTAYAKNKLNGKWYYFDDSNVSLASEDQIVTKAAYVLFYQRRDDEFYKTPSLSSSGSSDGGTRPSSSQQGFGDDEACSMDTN
How it was run: as §1

Measured: log2 ratio of Biotin-Ahx-Ub-VS probe labelling

Cc1noc(N2CCN(C(=O)CCl)CC2)n1.Cl
inactive: [1] 0.028 | [2] -0.0365 | [3] -0.0491 | [4] 0.251 | [5] 0.0534
